According to PubChem BioAssay AID493185 (National Center for Advancing Translational Sciences (NCATS), 2011):
Calls of active or inactive are those of the source. Where a call stands in place of a potency, no number is given. The call rests on the fitted dose curve; in most records, active means well fitted activation curve with a large enough effect; inconclusive means small, poorly fitted or top-dose-only effect; inactive means no such curve, though single readings can be large or run the other way.

Test: Counterscreen for Identifying a Potential Treatment of Ataxia-Telangiectasia: Hit Validation
In short: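 Cell-free AlphaLISA counterscreen: compounds (up to 76.7 uM final) in PBS with detection mix of anti-pKAP1 and anti-KAP1 antibodies on donor/acceptor beads plus lysis buffer, incubated 6 hr at 25C before AlphaScreen read.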

Structure (SMILES)	Potency
COc1cccc(C(=O)NOCc2ccc(C)cc2)c1OC	inactive
CN(CCc1ccccn1)C(=O)c1cc(COc2ccc(F)cc2F)on1	inactive
CN(C)S(=O)(=O)c1cccc(C(=O)N=C2N=C3C=CC(Cl)=CN3Cc3ccccc32)c1	inactive
Oc1cccc(NC(=S)N=Nc2c(O)[nH]c3ccccc23)c1	inactive
FC(F)(F)c1cccc(OCC2CNC(=S)O2)c1 (stereo unspecified)	inactive
COc1ccc2c(c1)c(N=NC(N)=S)c(O)n2CC(=O)c1ccccc1	inactive
